Source: the supplement of paper PMC3334620
Whole data set: some 33,000 sequences, median “E-score (-0.5 to 0.5)” near -0.041, cut for the highest 2% near 0.37. Many of the other results were omitted from the sample, so the highest values are more common in it than they were.

Molecular target: T1, Ecm22 (UniProt Q05958)
T1 sequence: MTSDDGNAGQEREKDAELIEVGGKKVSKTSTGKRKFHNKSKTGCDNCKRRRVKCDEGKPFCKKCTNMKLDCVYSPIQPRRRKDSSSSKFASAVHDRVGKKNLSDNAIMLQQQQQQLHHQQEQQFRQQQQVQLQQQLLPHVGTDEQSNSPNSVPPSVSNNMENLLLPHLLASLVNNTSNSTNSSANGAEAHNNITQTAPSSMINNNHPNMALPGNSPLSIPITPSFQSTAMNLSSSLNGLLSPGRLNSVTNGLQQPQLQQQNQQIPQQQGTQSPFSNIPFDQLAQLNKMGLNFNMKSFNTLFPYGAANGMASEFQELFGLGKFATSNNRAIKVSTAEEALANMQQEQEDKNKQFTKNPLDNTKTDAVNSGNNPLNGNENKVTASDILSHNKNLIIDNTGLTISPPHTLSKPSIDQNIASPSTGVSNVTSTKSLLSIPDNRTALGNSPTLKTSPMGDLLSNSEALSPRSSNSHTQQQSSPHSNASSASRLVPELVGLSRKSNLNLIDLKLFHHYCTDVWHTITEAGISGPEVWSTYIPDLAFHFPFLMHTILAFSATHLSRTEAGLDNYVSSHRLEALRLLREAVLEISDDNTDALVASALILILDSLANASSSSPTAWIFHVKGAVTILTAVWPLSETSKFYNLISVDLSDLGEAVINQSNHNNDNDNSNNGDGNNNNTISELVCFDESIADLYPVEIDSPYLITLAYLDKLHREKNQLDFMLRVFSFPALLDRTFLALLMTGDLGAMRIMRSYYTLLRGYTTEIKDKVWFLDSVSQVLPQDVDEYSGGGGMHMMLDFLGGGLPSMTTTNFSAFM
Assay: PBM E-score (8-mer binding enrichment) (E-score (-0.5 to 0.5)); higher = stronger / more preferred TF binding
Settings: protein concentration: 200 nM; construct: GST-full length
Outline: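 Each ungapped eight-base word and its reverse complement, pooled, received an E-score from the Universal PBM Analysis Suite. Underlying scans, normalised with masliner, recorded fluorescent anti-GST bound to GST-tagged yeast transcription factors. These were applied at about 100-200 nM to universal all-10-mer Agilent arrays double-stranded by primer extension.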

Sequence | PBM E-score
ATTAACGG | 0.226
CCCTCAAC | -0.248
CTATCGAA | 0.0456
AGGATTAC | -0.0965
TCCCCGGA | 0.00406
AACGAACG | 0.437
AATATCTA | -0.0604
AAACTGTT | -0.124
ATTCGTCC | 0.0925
CGCTCGTC | 0.168
CCGTCTTC | -0.175
ACGAAACC | 0.33
GTACGACA | 0.48
CCCGTTTA | 0.433
CCATGAGA | -0.118
AGTACGGC | 0.339
CCCTCCAG | -0.206
CCTCGTCC | -0.238
GGCGGCGA | -0.157
GACGATGC | -0.0114
AATCGACC | -0.0105
CATACAAG | -0.122
CAGGAACC | -0.171
CGATCAGC | 0.09
AGTACGTG | 0.142

Sequence | PBM E-score
TACGATGA | 0.438
CGAAACGC | 0.0992
AGTACCCC | -0.0697
CGTTACAA | 0.0964
ACTGGCCA | -0.206
CTTCTTCA | -0.341
TAAACGCA | 0.292
AAAATCAC | -0.0192
CCCGGCAC | -0.159
ACGGCGAT | 0.377
ATACGGGA | 0.389
GACGGAGC | -0.0469
GCATCGAA | 0.0551
AGTAAATA | 0.00942
ATTCGTGC | -0.00078
AGGGTACA | -0.0565
CCCGTTCA | 0.267
GCCGTTCA | 0.229
AGGGCGCG | -0.0881
CCTTCGCA | 0.183
AACCCTTG | -0.0616
CGGTATAG | 0.0179
CGTATAGA | 0.458
AGATGGCG | -0.102
CATTCCTC | 0.0616

Sequence | PBM E-score
ACGAGTCG | 0.384
ACCGTTCG | 0.229
GCAGCCGC | -0.0784
ATACGGGC | 0.413
CCATCGTC | 0.00759
ATTCCCAG | -0.0258
GTAAAGCA | 0.0968
AGTATGGC | -0.0838
TACTCACA | -0.0537
CAGCCGGC | 0.0272
CAGTACGA | 0.423
CGCGGAGC | 0.116
CCACGATC | 0.0737
CGTTCGTA | 0.461
GCACGGAA | -0.094
GAAGGTTA | -0.016
GCTACGGA | 0.232
AGACCTTG | -0.252
CACGACCC | -0.0107
AAGACGGG | -0.114
CCGCTTTC | -0.0554
ACCCCCGG | -0.189
ACCGTAAG | 0.212
ACGGGAGA | 0.0694
AGTTACGC | 0.071

Sequence | PBM E-score
CTTACGAA | 0.391
GCAAACGC | 0.0881
CCAAGGGA | -0.0775
TCGAGCGA | 0.0676
CCGAGTAC | 0.24
GACGCAAA | 0.114
CTCGCTCC | 0.405
CAACGACC | 0.278
GAAGAAGC | -0.234
CTAGAACA | -0.0457
AGCGTATA | 0.366
AGCGATAT | 0.222
CCGAGGAC | 0.207
ATATACGG | 0.441
CACTCGTA | 0.458
ACCGTTCC | 0.434
ACATCGTG | 0.0443
CGTTTAAG | 0.429
AACATACG | 0.373
CGAAACCA | 0.28
AGTATAGA | 0.16
TCCGAGAA | 0.265
ACCCAGCG | -0.184
TATATCGA | 0.131
CGTAACGA | 0.338

Sequence | PBM E-score
AGCAGCCG | -0.0197
ACACGATG | 0.17
GAAGCAGA | -0.215
GATACGGC | 0.32
CTCGTAGA | 0.376
AACATCGT | 0.264
ACCTTTCG | 0.094
CTGTCGTA | 0.453
ACTTTCCA | -0.205
GGTCGTCA | 0.0226
GGGGTTAC | 0.0772
ACGAGCTC | 0.39
AATCTGTG | -0.0802
ACGTTCCC | 0.269
GACCTTCA | -0.0961
AACGATTC | 0.377
ACTATACA | 0.108
CCGGACCA | 0.0404
ATGCGTCA | 0.0653
CAAGTGCG | -0.0245
AAACGATC | 0.423
ACGCCCAC | -0.181
ACCGAGGT | 0.225
CTATCGTC | -0.0492
AACCGAAT | 0.284

Sequence | PBM E-score
CGTATGAG | 0.354
CTTTCGTC | 0.0061
GGAACAGA | -0.378
AGGCTCCA | -0.369
GCACGAGC | 0.0624
GCCGGCGA | -0.117
CGTACGCC | 0.3
TACGTAGA | 0.133
TGTGTAAA | -0.0334
ACACGATC | 0.0695
GCACGGCA | -0.0485
GGCGTTCA | 0.00425
ATATCGTC | 0.0456
AGCGTTTA | 0.168
ACACGGCG | -0.0862
CGTTACGA | 0.403
GTCCTGGA | -0.225
AGTATAGC | 0.0261
GTGTACCA | 0.0289
GTTTACAA | 0.19
TCTGGGAA | 0.00899
TCGTTCAA | 0.448
CGTTCCAC | 0.405
ACACGACA | 0.233
ACGTATAC | 0.381

Sequence | PBM E-score
ATTCGCGG | -0.00497
GATCAGGA | -0.069
AATAAGGC | -0.225
AAGTACCG | 0.152
TCCGTACA | 0.379
TAGTCAGA | -0.276
CCTCGTTC | 0.474
GGACGGAA | -0.0866
GCTCGTCA | 0.0115
GCTTCGTA | 0.441
GGTACTAC | 0.0611
AAGAGTTC | 0.00406
AGTCGTAG | 0.304
ACGACGCG | 0.407
GTGTCGGA | 0.0575
ATCGTATG | 0.438
ACATTCGA | 0.0496
ACTAAACC | -0.00061
GCCCGTCC | -0.279
CAACGATC | 0.175
GTGTATAA | -0.026
TACCACGA | 0.0887
